The results in this text go back to the supplement of paper PMC4206467.

Structures are written as SMILES.

In the assay the test system is Perkinsus marinus PRA240. As to the kind of experiment: ATP content (proliferation) relative to DMSO control; higher = more parasite growth (less inhibition). The conditions noted are these: 20 µM; 4 days. Here is the method:
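Perkinsus marinus PRA240 trophozoites (2-5x10^6 cells/ml, 100 µl, 96-well) were exposed once to MMV Malaria Box compounds at 20 µM (0.1% DMSO) in triplicate. ATP content (ATPlite bioluminescence) was read at day 4 post-exposure and normalised to DMSO + cells control wells (100% activity). Compounds were identified by joining plate and well to the Malaria Box list.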
Consider `Nc1ccn(C2O[C@H](CO)[C@@H](O)[C@H]2O)c(=O)n1` (some centres not stated), for which the ATP content turned out to be 132%.
Then `O=C(NC1CCCC1)c1ccc(N2CCC(NCc3cccc(C(F)(F)F)c3)CC2)cc1`, with 103%; and `O=C(Nc1ccc(N2CCN(Cc3ccccc3)CC2)cc1)c1cccs1`, with 86.8%; and `Cc1ccc(C)c(Cn2c(N3CCC(C(=O)NCc4cccs4)CC3)nc3ccccc32)c1`, with 154%.
For `FC(F)(F)c1cccc(CNC2CCN(CCc3ccccc3)CC2)c1` the value was 95.6%.
For `CCOC(=O)C1(Cc2ccccc2)CCN(Cc2cccc(OC)c2O)CC1` the value was 143%.
Consider `O=C(Nc1ccc(-c2nc3ccccc3[nH]2)cc1)c1ccc(Cl)c(Cl)c1`, for which the ATP content turned out to be 97.8%.
Consider `CC1CCN(Cc2c(O)ccc3cc(-c4nc5ccccc5s4)c(=O)oc23)CC1`, for which the ATP content is 124%.
For `Cc1sc(NC(=O)c2ccco2)c(C(c2cccnc2)N2CCC(Cc3ccccc3)CC2)c1C` (configuration not stated) the value was 48.5%; for `COc1ccc2c(c1OC)C(=O)N1c3ccccc3N=C(c3ccc(C)cc3)CC21` (configuration not stated), 155%.
For `CCOc1cc2c(cc1OCC)C(c1cc(Cl)ccc1O)NCC2` (configuration not stated) the value was 91.6%.
Then `O=c1nc(C=Cc2ccc(Cl)cc2)oc2ccccc12`, with 22.2%.
`CC(C)OCc1cc(CN2CCN(c3cccc(Cl)c3)CC2)c(O)c2ncccc12` showed an ATP content of 12%.
For `CC(C)CNC(=O)c1c(N)n(CCc2ccccc2F)c2nc3ccccc3nc12` the value was 90.4%.
For `CCCOCc1cc(CN2CCN(c3cccc(Cl)c3)CC2)c(O)c2ncccc12` the value was 22.8%; for `CCOc1c(Cl)cc(CNCC(O)c2ccccc2)cc1OC` (configuration not stated), 105%.
For `CCOc1cc(Br)c(C(C)NC(=O)c2cccc(OC)c2)cc1OCC` (configuration not stated) the value was 115%; for `O=C(Nc1ccc(Cl)cc1C(=O)Nc1ccncc1)c1ccc(Cl)cc1Cl`, 103%; for `CCn1c(SCC(=O)Nc2cc(C(F)(F)F)ccc2Cl)nc2ccccc2c1=O`, 102%.
Compound `CCC(=O)Nc1nnc(Cc2ccc(OC)c(OC)c2)s1` gave an ATP content of 103%.
Then `C=C(C)CCC(C)N1CCC(N2CCC(C(=O)NCCc3ccccc3)CC2)CC1` (configuration not stated), with 90%.
For `Oc1c2c(nc3ccccc13)CCCC2`, the ATP content came to 42.5%.
`CCN(CC)c1ccc(NC(=O)c2cccs2)cc1` yielded an ATP content of 64%.
Compound `O=C(Nc1ccc(Cl)cc1)N1CCN(c2ccc3nncn3n2)CC1` gave an ATP content of 124%.
Then `Cc1cc(NC(=O)c2ccc(-c3ccccc3)cc2)no1`, with 69.1%; and `COc1cccc(C(=O)Nc2ccc(-c3nc4ccccc4[nH]3)cc2)c1`, with 108%; and `CCCCc1c(C)nc2c(OC)cccc2c1O`, with 37.3%.
With `c1ccc(-c2ccc(-c3nc4ccccc4[nH]3)cc2)cc1`, the ATP content came to 16.5%.
For `Oc1c(CN2CCN(c3ccccc3F)CC2)cc(Br)c2cccnc12` the value was 105%; for `CCN(CC)CCCNc1ccnc2cc3ccccc3cc12`, 139%.
For `Oc1c2c(nc3cc(-c4ccccc4)nn13)CCCC2` the value was 47.5%.
Then `CC1(c2ccccc2)Nc2ccccc2-c2nc3ccccc3n21` (configuration not stated), with 109%.
The compound `COc1ccc(-c2cc3c(nn2)-c2ccccc2C3=O)cc1` came in with an ATP content of 32.7%.
For `O=C(Nc1ccc(-c2nc3cc4ccccc4cc3[nH]2)cc1)c1cccc(Br)c1` the value was 124%; for `Nc1nc(Nc2cccc(F)c2)nc2ccccc12`, 26%; for `O=C(Cc1ccccc1)NC(c1ccc(Cl)cc1)c1c(O)ccc2ccccc12` (configuration not stated), 36%.
For `Cc1cccc(-n2ncc3c(=O)[nH]c(-n4nc(C)cc4NC(=O)c4cc5ccccc5o4)nc32)c1` the value was 19%.
